Calls of active or inactive are those of the source. Rule for the calls: active = hit-call score of the fitted dose curve at least 0.9, where 1 is the maximum; inactive = score below 0.9.

The nature of this assay: Tanguay_ZF_120hpf_BRN: Oregon State University Tanguay Lab 120 Hour Post-fertilization zebrafish Assay for Brain Region Malformation (AID 2284402). On the procedure: Tanguay_ZF_120hpf is a whole embryo, multiplexed endpoint assay using zebrafish larvae exposed for 120 hours post fertilization on a 96-well plate.Tanguay_ZF_120hpf_BRN is one of one assay component(s) measured or calculated from the Tanguay_ZF_120hpf assay. It is designed to make measurements of zebrafish development as detected with brightfield microscopy of developing zebrafish embryos.Data from the assay component Tanguay_ZF_120hpf_BRN was analyzed into 1 assay endpoints. This assay endpoint, Tanguay_ZF_120hpf_BRN, was analyzed in the positive analysis fitting direction relative to DMSO as the negative control and baseline of activity. Using a type of morphology reporter, gain-of-signal activity can be used to understand changes in developmentals as they relate to the whole embryo. To generalize the intended target to other relatable targets, this assay endpoint is annotated to the zebrafish development intended target family, where the subfamily is brain morphogenesis.
Zebrafish husbandry: Tropical 5D wild-type adult zebrafish were housed in at an approximate density of 1000 per 100 gallon tank at the Sinnhuber Aquatic Research Laboratory, Oregon State University, Corvallis, OR. Each tank was kept at standard laboratory conditions of 28C on a 14-h light/10-h dark photoperiod in fish water consisting of reverse osmosis water supplemented with a commercially available salt (Instant Ocean). Spawning funnels were placed into the tanks the night prior, and embryos were collected and staged. To increase bioavailability, the chorion was enzymatically removed using pronase (63.6mg/ml, >/= 3.5U/mg, Sigma-Aldrich: P5147) at 4 hours post fertilization (hpf) using a custom automated dechorionator.Chemical exposures: Six hpf dechorionated embryos were placed 1 embryo per well in a 96-well plate prefilled with 90 ul of EM using automated embryo placement systems (AEPS). Ten microliters of each row of dilution plate 2 was added to 2 exposure plates. The final DMSO concentration used was 0.64% (vol/vol). Thirty-two embryos were also exposed to 5uM trimethyltin chloride (positive control). Plates were sealed to prevent evaporation and foil covered to reduce light exposure and kept in a 28C incubator. Embryos were statically exposed until 120 hpf. At 24 hpf, embryos were assessed for photomotor response using a custom photomotor response analysis tool (PRAT) and for developmental toxicity endpoints (MO24: mortality at 24 hpf, DP: developmental progression, SM: spontaneous movement, and NC: notochord distortion). At 120 hpf, locomotor activity was measured using Viewpoint Zebralab and assessed for 13 endpoints. Zebrafish acquisition and analysis program (ZAAP), a custom program designed to inventory, acquire, and manage zebrafish data, was used to collect developmental endpoints as either present or absent (i.e., binary responses were recorded). If mortality occurred for an embryo (at either 24 or 120 hpf), the non-mortality endpoints were not measured.
For the compound `O=C(O)C(F)(F)C(F)(F)C(F)(F)C(=O)O`, the call was inactive.

Consider `NC(=O)C(F)(F)C(F)(F)C(F)(F)C(F)(F)C(F)(F)C(F)(F)C(F)(F)F`, for which the compound was classed as inactive. On to `O=S(=O)(O)CCC(F)(F)C(F)(F)C(F)(F)C(F)(F)C(F)(F)C(F)(F)C(F)(F)C(F)(F)F`, for which the result was inactive. Still for that read-out and setting: the entry for `CCOC(=O)CC(=O)C(F)(F)C(F)(F)F` is “inactive”. Same read-out and setting: the entry for `FC(F)(F)C(F)(F)C(F)(F)C(F)(F)C(F)(F)C(F)(F)C(F)(F)CCI` is “inactive”; for `O=C(O)C(F)(F)C(F)(F)C(F)(F)OC(F)(C(F)(F)F)C(F)(F)F` it is “inactive”; for `NC(=O)C(F)(F)C(F)(F)C(F)(F)C(F)F` it is “inactive”.

Consider `O=C(F)C1(F)C(F)(F)C(F)(F)C(F)(F)C(F)(F)C1(F)F`, for which the outcome was inactive. Still for that read-out and setting: the same measure for `NS(=O)(=O)C(F)(F)C(F)(F)C(F)(F)C(F)(F)C(F)(F)C(F)(F)F`: “inactive”; for `C=CC(=O)OCCC(F)(F)C(F)(F)C(F)(F)C(F)(F)F`: “inactive”. Still for that read-out and setting: the entry for `O=S(=O)(O)CCC(F)(F)C(F)(F)C(F)(F)C(F)(F)F` is “inactive”; for `O=S(=O)(Cl)C(F)(F)C(F)(F)C(F)(F)C(F)(F)C(F)(F)C(F)(F)C(F)(F)C(F)(F)F` it is “inactive”. On to `C=CC(=O)OCC(F)(F)C(F)(F)C(F)(F)COC(=O)C=C`, for which the AC50 was 4.29 µM (active). As for `OCC(F)(F)C(F)(F)C(F)(F)C(F)(F)C(F)(F)C(F)(F)C(F)(F)C(F)(F)CO`, the outcome was inactive. Same read-out and setting: the same measure for `O=C(O)C(F)(F)C(F)(F)C(F)(F)OC(F)(F)F`: “inactive”; for `CN(C(=O)C(F)(F)C(F)(F)C(F)(F)F)[Si](C)(C)C`: “inactive”; for `FC(F)(F)C(F)(F)C(F)(F)CC1CO1` (configuration not stated): “inactive”. Same read-out and setting: the same measure for `CCN(CCO)S(=O)(=O)C(F)(F)C(F)(F)C(F)(F)C(F)(F)C(F)(F)C(F)(F)C(F)(F)C(F)(F)F`: “inactive”. Still for that read-out and setting: the same measure for `CO[Si](C)(CCC(F)(F)C(F)(F)C(F)(F)C(F)(F)C(F)(F)C(F)(F)F)OC`: “inactive”. For the compound `O=C(O)CCC(F)(F)C(F)(F)C(F)(F)C(F)(F)C(F)(F)C(F)(F)C(F)(F)F`, the compound was called inactive.

As to `OCC(O)CC(F)(F)C(F)(F)C(F)(F)C(F)(F)C(F)(F)C(F)(F)C(F)(F)C(F)(F)F` (configuration not stated), the compound was classed as inactive. Still for that read-out and setting: the same measure for `NC(=O)C(F)(F)C(F)(F)C(F)(F)F`: “inactive”; for `CNS(=O)(=O)C(F)(F)C(F)(F)C(F)(F)C(F)(F)C(F)(F)C(F)(F)C(F)(F)C(F)(F)F`: “inactive”. The same measure, in the same setting: the same measure for `O=S(=O)(OCC(F)(F)F)C(F)(F)C(F)(F)C(F)(F)C(F)(F)F`: “inactive”. Still for that read-out and setting: the entry for `OCCCC(F)(F)C(F)(F)C(F)(F)C(F)(F)C(F)(F)C(F)(F)C(F)(F)C(F)(F)F` is “inactive”; for `OCC(O)CC(F)(F)C(F)(F)C(F)(F)C(F)(F)F` (configuration not stated) it is “inactive”. Regarding `FC(F)(F)C(F)(F)C(F)(F)C(F)(F)C(F)(F)C(F)(F)CC[Si](Cl)(Cl)Cl`, the result was inactive. On the same count and under the same terms, the entry for `NC(=O)C(F)(F)C(F)(F)C(F)(F)C(F)(F)C(N)=O` is “inactive”.

With `OCC(F)(F)C(F)(F)C(F)(F)C(F)(F)C(F)(F)C(F)(F)CO`, the compound was called inactive. The same measure, in the same setting: the entry for `COC(F)(C(F)F)C(F)(F)F` (configuration not stated) is “inactive”; for `C=CC(=O)OCC(F)(F)C(F)(F)C(F)(F)C(F)(F)C(F)(F)C(F)(F)C(F)(F)C(F)F` it is “inactive”.

For the compound `OCC(F)(F)C(F)(F)C(F)(F)CO`, the call was inactive. Still for that read-out and setting: the same measure for `OC(O)C(F)(F)C(F)(F)F`: “inactive”; for `OCCCCC(F)(F)C(F)(F)C(F)(F)C(F)(F)F`: “inactive”; for `C[Si](Cl)(Cl)CCC(F)(F)C(F)(F)C(F)(F)C(F)(F)C(F)(F)C(F)(F)F`: “inactive”. Still for that read-out and setting: the same measure for `O=C(O)CCC(F)(F)C(F)(F)C(F)(F)F`: “inactive”; for `NC(O)(C(F)(F)F)C(F)(F)F`: “inactive”.

By AC50 is commonly meant the concentration at which the activity in the assay is half-maximal.

The record behind these values is PubChem BioAssay (EPA / NIEHS).
